Measured values published in PubChem BioAssay (NCI).
This is part of a sample that, as a whole, favours compounds with a hit. Of some 79,000 tested, about 15% had one in any assay. Activity calls are given as the source filed them. No stated cut-off is given here; in the data, active means growth inhibition above about 70%; inactive means the rest.

Experiments:
[1] = NCI Yeast Anticancer Drug Screen. Data for the wt1 strain (AID 149);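 further: 0% = growth of vehicle-treated wt1 cultures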; conditions: S. cerevisiae wt1 strain (SPY 50644) growth inhibition, stronger effect = higher value
In short: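 Yeast wt1 strain exposed to compounds; growth inhibition measured relative to vehicle-treated controls.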

[2] = NCI Yeast Anticancer Drug Screen. Data for the rad50EPP+ strain (AID 151);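 further: 0% = growth of vehicle-treated control cultures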; conditions: S. cerevisiae rad50 mutant strain, stronger effect = higher value
In short: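 Read-out is yeast growth inhibition relative to vehicle; cells used were the rad50EPP+ strain.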

[3] = NCI Yeast Anticancer Drug Screen. Data for the mgt1 strain (AID 153); conditions: S. cerevisiae mgt1 mutant growth inhibition, stronger effect = higher value
In short: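 Measured: inhibition of mgt1 yeast growth by compound, normalized to vehicle-treated cultures.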

[4] = NCI Yeast Anticancer Drug Screen. Data for the rad50 strain (AID 155);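 further: 0% = growth of vehicle-only cultures of the same strain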; conditions: S. cerevisiae rad50 strain growth inhibition, stronger effect = higher value
In short: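 Yeast carrying a defined DNA repair defect were exposed to test compounds, and growth was compared with vehicle-treated controls to give percent inhibition.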

[5] = NCI Yeast Anticancer Drug Screen. Data for the mec2-1 strain (AID 157); conditions: S. cerevisiae mec2-1 strain, stronger effect = higher value
In short: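 Using mec2-1 yeast: add compound, measure growth, express inhibition versus vehicle-treated cultures.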

[6] = NCI Yeast Anticancer Drug Screen. Data for the rad14 strain (AID 159);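 further: 0% = growth of vehicle-treated control cultures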; conditions: S. cerevisiae rad14 strain growth inhibition, stronger effect = higher value
In short: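 Yeast cells carrying a defined DNA-repair defect were exposed to compounds, and growth inhibition was calculated relative to vehicle-treated control cultures.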

[7] = NCI Yeast Anticancer Drug Screen. Data for the sgs1 mgt1 strain (AID 161);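 further: 0% = growth of cultures given vehicle only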; conditions: S. cerevisiae sgs1 mgt1 strain, stronger effect = higher value
In short: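 Compounds are added to genetically altered yeast, and growth is compared with cultures given vehicle alone to give percent inhibition.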

[8] = NCI Yeast Anticancer Drug Screen. Data for the CLN2oe strain (AID 163);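 further: 0% = growth of vehicle-only control cultures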; conditions: S. cerevisiae CLN2oe strain, stronger effect = higher value
In short: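 Whole-cell yeast growth assay. A strain engineered for altered cell-cycle control received compound, and inhibition relative to vehicle-treated cultures was recorded.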

[9] = NCI Yeast Anticancer Drug Screen. Data for the cln2 rad14 strain (AID 165);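 further: 0% = growth equal to vehicle treated cultures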; conditions: S. cerevisiae cln2 rad14 strain, stronger effect = higher value
In short: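 Yeast strain cln2 rad14, bearing defects in cell cycle control and DNA repair, serves as the test system; values reflect growth inhibition compared with vehicle.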

[10] = NCI Yeast Anticancer Drug Screen. Data for the bub3 strain (AID 167); conditions: S. cerevisiae bub3 mutant strain, stronger effect = higher value
In short: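 Compounds were applied to a genetically altered yeast strain carrying a cell-cycle control defect. Growth inhibition was scored against vehicle-treated controls.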

[11] = NCI Yeast Anticancer Drug Screen. Data for the mlh1 strain (AID 171);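 further: 0% = growth of vehicle-treated control cultures of the same strain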; conditions: S. cerevisiae mlh1 strain growth inhibition, stronger effect = higher value
In short: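 A yeast strain with a defined genetic lesion serves as the test organism. Cultures receive compound or vehicle, and growth is measured.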

[12] = NCI Yeast Anticancer Drug Screen. Data for the sgs1 strain (AID 173);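 further: 0% = growth of vehicle-only control cultures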; conditions: S. cerevisiae sgs1 mutant, stronger effect = higher value
In short: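 A genetically defined yeast mutant is incubated with the test compound, and its growth is compared to that of the same strain given vehicle.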

[13] = NCI Yeast Anticancer Drug Screen. Data for the mlh1 rad18 strain (AID 175); conditions: S. cerevisiae mlh1 rad18 strain growth inhibition, stronger effect = higher value
In short: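 Steps: expose repair-defective yeast to compound; measure growth; express inhibition against vehicle-treated controls.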

[14] = NCI Yeast Anticancer Drug Screen. Data for the rad18 strain (AID 177); conditions: S. cerevisiae rad18 mutant growth inhibition, stronger effect = higher value
In short: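 Measured value is growth inhibition of a yeast strain bearing a DNA repair alteration, referenced to vehicle-treated cells.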

[15] = NCI Yeast Anticancer Drug Screen. Data for the wt2 strain (AID 169);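 further: 0% = growth of vehicle-treated yeast cultures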; conditions: S. cerevisiae wt2 strain growth inhibition, stronger effect = higher value
In short: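 Treated yeast vs. vehicle-treated yeast: growth inhibition determined.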

[16] = at 5.0 µM (retest, dose inferred, filed as 0.5)
[17] = at 50.0 µM (retest, dose inferred, filed as 5.0)

Measured: growth inhibition

O=Cc1ccccc1B(O)O
inactive: [1]; at 1.2 µM -3% | [1]; at 3.7 µM -1% | [1]; at 11.0 µM 66% | [2]; at 1.2 µM 43% | [3]; at 1.2 µM 0% | [3]; at 3.7 µM 2% | [4]; at 1.2 µM 31% | [4]; [16] 48% | [5]; at 1.2 µM 2% | [5]; at 3.7 µM 25% | [5]; [16] -25% | [6]; at 1.2 µM 3% | [6]; at 3.7 µM 13% | [7]; [16] -25% | [8]; at 1.2 µM -4% | [8]; at 3.7 µM 11% | [9]; [16] -52% | [10]; at 1.2 µM -14% | [10]; at 3.7 µM -8% | [10]; [16] -83% | [11]; at 1.2 µM 8% | [11]; at 3.7 µM 14% | [12]; at 1.2 µM 18% | [12]; at 3.7 µM 66% | [13]; [16] -48% | [14]; at 1.2 µM 1% | [14]; at 3.7 µM 34%
active: [1]; at 33.0 µM 99% | [1]; at 100.0 µM 99% | [2]; at 3.7 µM 79% | [2]; at 11.0 µM 94% | [2]; at 33.0 µM 97% | [2]; at 100.0 µM 99% | [3]; at 11.0 µM 76% | [3]; at 33.0 µM 99% | [3]; at 100.0 µM 99% | [4]; at 3.7 µM 79% | [4]; at 11.0 µM 96% | [4]; at 33.0 µM 99% | [4]; [17] 95% | [4]; at 50.0 µM 98.8% | [4]; at 100.0 µM 99% | [5]; at 11.0 µM 97% | [5]; at 33.0 µM 99% | [5]; [17] 96% | [5]; at 50.0 µM 99.6% | [5]; at 100.0 µM 100% | [6]; at 11.0 µM 90% | [6]; at 33.0 µM 99% | [6]; at 100.0 µM 99% | [7]; [17] 95% | [7]; at 50.0 µM 98.9% | [8]; at 11.0 µM 84% | [8]; at 33.0 µM 98% | [8]; at 100.0 µM 99% | [9]; [17] 94% | [9]; at 50.0 µM 96.5% | [10]; at 11.0 µM 81% | [10]; at 33.0 µM 98% | [10]; [17] 95% | [10]; at 50.0 µM 99% | [10]; at 100.0 µM 99% | [11]; at 11.0 µM 86% | [11]; at 33.0 µM 99% | [11]; at 100.0 µM 99% | [12]; at 11.0 µM 96% | [12]; at 33.0 µM 99% | [12]; at 100.0 µM 99% | [13]; [17] 94% | [13]; at 50.0 µM 99.5% | [14]; at 11.0 µM 94% | [14]; at 33.0 µM 98% | [14]; at 100.0 µM 99%

CCOC(=O)c1[nH]c2cccc3c2c1CC(Br)C3=O (centres undefined)
inactive: [1]; at 1.2 µM -23% | [1]; at 3.7 µM -5% | [1]; at 11.0 µM -3% | [1]; at 33.0 µM 19% | [1]; at 100.0 µM 60% | [2]; at 1.2 µM -31% | [2]; at 3.7 µM -1% | [2]; at 11.0 µM -12% | [2]; at 33.0 µM 34% | [2]; at 100.0 µM 62% | [3]; at 1.2 µM -33% | [3]; at 3.7 µM 0% | [3]; at 11.0 µM -4% | [3]; at 33.0 µM 67% | [4]; at 1.2 µM -15% | [4]; at 3.7 µM -34% | [4]; [16] 45% | [4]; at 11.0 µM -12% | [4]; at 33.0 µM 57% | [5]; at 1.2 µM -6% | [5]; at 3.7 µM 3% | [5]; [16] 46% | [5]; at 11.0 µM 14% | [6]; at 1.2 µM 0% | [6]; at 3.7 µM -8% | [6]; at 11.0 µM -9% | [6]; at 33.0 µM 4% | [6]; at 100.0 µM 58% | [7]; [16] 66% | [9]; [16] 6% | [9]; [17] 60% | [9]; at 50.0 µM 50.6% | [10]; at 1.2 µM -46% | [10]; at 3.7 µM -39% | [10]; [16] 56% | [10]; at 11.0 µM -29% | [10]; at 33.0 µM 32% | [15]; at 1.2 µM -28% | [15]; at 3.7 µM 2% | [11]; at 1.2 µM -27% | [11]; at 3.7 µM -19% | [11]; at 11.0 µM -11% | [11]; at 33.0 µM 53% | [12]; at 1.2 µM -8% | [12]; at 3.7 µM 14% | [12]; at 11.0 µM 27% | [12]; at 33.0 µM 68% | [14]; at 1.2 µM -39% | [14]; at 3.7 µM -22% | [14]; at 11.0 µM 2%
active: [3]; at 100.0 µM 88% | [4]; [17] 92% | [4]; at 50.0 µM 89.8% | [4]; at 100.0 µM 76% | [5]; at 33.0 µM 80% | [5]; [17] 96% | [5]; at 50.0 µM 91.3% | [5]; at 100.0 µM 87% | [7]; [17] 96% | [7]; at 50.0 µM 83.3% | [10]; [17] 93% | [10]; at 50.0 µM 76% | [10]; at 100.0 µM 78% | [15]; at 11.0 µM 81% | [15]; at 33.0 µM 97% | [15]; at 100.0 µM 97% | [11]; at 100.0 µM 83% | [12]; at 100.0 µM 80% | [13]; [16] 82% | [13]; [17] 96% | [13]; at 50.0 µM 89.4% | [14]; at 33.0 µM 74% | [14]; at 100.0 µM 89%

O=C(O)[C@H]1[C@@H](C2CCCCC2)O[C@@H](C2CCCCC2)O[C@H]1C(F)(F)F
inactive: [1]; at 1.2 µM -3% | [1]; at 3.7 µM 0% | [1]; at 11.0 µM 0% | [1]; at 33.0 µM 0% | [1]; at 100.0 µM 1% | [2]; at 1.2 µM -4% | [2]; at 3.7 µM -1% | [2]; at 11.0 µM 2% | [2]; at 33.0 µM -2% | [2]; at 100.0 µM -3% | [3]; at 1.2 µM 0% | [3]; at 3.7 µM -4% | [3]; at 11.0 µM 10% | [3]; at 33.0 µM -17% | [3]; at 100.0 µM 0% | [4]; at 1.2 µM -4% | [4]; at 3.7 µM -5% | [4]; [16] -46% | [4]; at 11.0 µM -19% | [4]; at 33.0 µM -4% | [4]; [17] 61% | [4]; at 100.0 µM -2% | [5]; at 1.2 µM 2% | [5]; at 3.7 µM -2% | [5]; [16] -19% | [5]; at 11.0 µM 1% | [5]; at 33.0 µM -4% | [5]; [17] 16% | [5]; at 100.0 µM 5% | [6]; at 1.2 µM -1% | [6]; at 3.7 µM -1% | [6]; at 11.0 µM 0% | [6]; at 33.0 µM 0% | [6]; at 100.0 µM -1% | [7]; [16] -25% | [7]; [17] 12% | [9]; [16] -11% | [9]; [17] -8% | [10]; at 1.2 µM -4% | [10]; at 3.7 µM 2% | [10]; [16] -20% | [10]; at 11.0 µM 3% | [10]; at 33.0 µM -2% | [10]; [17] 5% | [10]; at 100.0 µM -1% | [15]; at 1.2 µM -2% | [15]; at 3.7 µM -3% | [15]; at 11.0 µM -3% | [15]; at 33.0 µM -4% | [15]; at 100.0 µM -1% | [11]; at 1.2 µM -3% | [11]; at 3.7 µM -1% | [11]; at 11.0 µM -4% | [11]; at 33.0 µM -5% | [11]; at 100.0 µM 3% | [12]; at 1.2 µM -2% | [12]; at 3.7 µM 0% | [12]; at 11.0 µM 1% | [12]; at 33.0 µM 1% | [12]; at 100.0 µM 1% | [13]; [16] -3% | [13]; [17] 18% | [14]; at 1.2 µM -6% | [14]; at 3.7 µM -4% | [14]; at 11.0 µM -8% | [14]; at 33.0 µM -6% | [14]; at 100.0 µM -2%
active: [4]; at 50.0 µM 88.1% | [5]; at 50.0 µM 91.8% | [7]; at 50.0 µM 85.5% | [9]; at 50.0 µM 87.3% | [10]; at 50.0 µM 87.8% | [13]; at 50.0 µM 83.8%
